aSyn rescue: inhibitors of alpha-synuclein toxicity in yeast; 0.14% of 370,000 active; Potency, µM (titrated, usually from 46.1 µM), hits mostly activators; AID 652106; Yeast expressing alpha-synuclein, growth rescue, BacTiter-Glo, 24 h; note: nearly all actives have a fitted effect of over 65% in size
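Rescue of yeast growth: cells expressing toxic alpha-synuclein, induced in galactose at OD600 0.02, incubated with compound 24 h at 30 C. ATP luminescence quantified growth; inhibitors of toxicity appear as activators.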
Mito fusion act: mitochondrial division inhibition or fusion activation. 0.23% of 320,000 active. AID 485298. Potency, µM (doses to about 46.1 µM), hits mostly activators. S. cerevisiae fusion-defective mutant growth rescue, CellTiterGlo 48 h; note: nearly all actives have a fitted effect of over 45% in size
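S. cerevisiae fusion-defective temperature-sensitive mutants (e.g. fzo1-1, mgm1-5) grown 48 h at 37C in YPEG (ethanol/glycerol non-fermentable) medium with 23 nl compound per well; growth rescue read as CellTiterGlo luminescence.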
TDP43 rescue: rescues yeast growth from TDP-43 toxicity; TDP-43 expressing yeast growth rescue, BacTiter-Glo, 24 h; Potency, µM (series often up to 46.1 µM), hits mostly activators; 1.8% of 410,000 active; AID 652104; note: nearly all actives have a fitted effect of over 50% in size
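In this qHTS, compounds that restore growth of yeast expressing TDP-43 appear as activators. Cells (OD600=0.02, galactose medium, raffinose-pregrown) are incubated with compound 24 hr at 30 deg C and growth is quantified by BacTiter-Glo.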
Anesthetic bind: binds horse apoferritin like a general anesthetic. Potency, µM (doses to about 77.5 µM), usual class: inhibitors. 0.074% of 350,000 active. apoferritin/1-aminoanthracene competitive binding, fluorescence. P02791; note: nearly all actives have a fitted effect of over 20% in size
Target sequence (P02791 2-175 limits assumed): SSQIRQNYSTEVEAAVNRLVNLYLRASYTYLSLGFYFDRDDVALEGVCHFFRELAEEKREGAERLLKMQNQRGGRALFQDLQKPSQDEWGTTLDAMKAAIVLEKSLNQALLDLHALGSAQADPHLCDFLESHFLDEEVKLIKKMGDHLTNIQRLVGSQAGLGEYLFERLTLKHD
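10 uM apoferritin + 50% sat. 1-AMA, PBS; cpd 10 min RT; Ex380/Em535 endpoint; normalized to free probe vs complex; 4-param Hill fit; propofol titration as pos. ctrl.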
Akt phos inh: Akt phosphorylation inhibition; 0.32% of 360,000 active; activity change, % for hits at 50 µM; Neuro2A IGF-stimulated pAkt S473 HTRF, 20 min; stronger effect = lower value; in the data active = activity change below about -80%; inconclusive = mostly about -51% to -80%
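Neuro2A cells (4,500/well, DMEM with 0.5% FBS) were treated with compound at a single 50 µM final concentration, stimulated with 6 nM IGF for 20 min at 37 °C, and lysed. Phospho-Akt Ser473 was read by HTRF as 665/615 ratio ×10^4.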
CCT chaperon mod: changes cytosolic chaperonin activity. activity change, % (concentration not given with the values), hits read low. 0.3% of 360,000 active. purified chaperonin ATPase assay, HTRF ADP detection, 30 min; in the data active = activity change below about -30%
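Nucleotide hydrolysis assay: TRiC at 20–40 nM final (set by batch activity) with 10 uM ATP, 30 min at 37 °C, in presence of 76 uM compound. Detection by competitive ADP HTRF, 30 min ambient.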
A number is an active result; i = inactive; ? = inconclusive; nt = no result given; [ ] = another dose, or the depositor's remark. Compounds with a hit are over-represented: about 2.5% of the library has one in this group of screens. Unless noted, calls come from the whole dose curve; as a rule, active = well fitted curve in the direction sought with a large enough effect; inconclusive = small, poorly fitted or top-dose-only effect, or another doubt; inactive = no such curve, though single readings can be large; an effect the other way counts as inactive or inconclusive.

SMILES | aSyn rescue | Mito fusion act | TDP43 rescue | Anesthetic bind | Akt phos inh | CCT chaperon mod
CC1(C)N=C(SCC(=O)Nc2ccc(Cl)cc2Cl)C(c2ccccc2)=N1 | i | i | i | ? | i | i
CCOC(=O)c1cc2c(C)n(-c3ccc(C)cc3)c(C)c2ccc1=O | i | i | 20µM | ? | i | i
CN(CC1COc2ccccc2O1)C(=O)CCNS(=O)(=O)c1ccc(F)c(Cl)c1 (centres undefined) | i | nt | 22.4µM | nt | i | i
Cc1c(C(=O)Nc2ccc(F)cc2F)nnn1-c1ccccc1Br | nt | nt | 32µM | i | nt | nt
C=CCn1c(SCC#N)nc2cc(Cl)ccc2c1=O | i | nt | nt | nt | nt | nt
CN(Cc1ccccc1)c1nc(-c2cccc([N+](=O)[O-])c2)nc2ccccc12 | i | i | 14µM | i | i | i
O=C(O)Cc1csc2ccccc12 | i | i | ? | i | -126% | i
Cc1scc(C(=O)N/N=C/c2ccc(Cl)s2)c1C | i | 13µM | i | i | i | i
C=C1CCN(C(CC(C)C)C(=O)NN2CCOCC2)S(=O)(=O)c2ccccc21 (centres undefined) | nt | nt | nt | i | nt | nt
Oc1ccc(Cl)cc1-c1cc(-c2ccco2)[nH]n1 | i | i | i | ? | i | i
COC(=O)[C@]12CCCCC=C1N(Cc1ccc(Cl)cc1Cl)C(=O)[C@H](CC(=O)N1CCCCC1)C2 | i | nt | ? | nt | i | i
O=S(=O)(NNC(=S)Nc1ccc(S(=O)(=O)Nc2ncccn2)cc1)c1ccc(Br)cc1 | ? | i | 3.98µM | i | i | i
COc1ccc(OC)c(/C=C2\Cc3ccccc3C2=O)c1 | i | nt | nt | nt | nt | nt
Cc1ccc2occ(CC(=O)Nc3c(C)cccc3C)c2c1 | nt | nt | 13µM | i | nt | nt
Cc1ccc(-n2nnnc2-c2cccc(C)c2)cc1 | i | i | 20µM | i | i | i
Nc1ccc2c(c1)C(=O)c1ccc(Cl)cc1-2 | i | nt | i | nt | i | i
CN1/C(=C/C(=O)c2nc(S(C)(=O)=O)ncc2Cl)C(C)(C)c2ccccc21 | i | i | 12.6µM | ? | i | i
COC(=O)c1ccc2nc(-c3ccc(C)cc3)c(Cc3cccc(Cl)c3)n2c1 | i | nt | 22µM | nt | i | i
CCCNC(=O)N1CCN(Cc2ccco2)CC1 | i | i | i[0.397 µM] | i | i | -63
Oc1ccccc1-c1cc(-c2ccco2)[nH]n1 | i | i | i | ? | i | i
CC(=O)N1c2ccc(S(=O)(=O)N3CCN(c4cc(Cl)ccc4C)CC3)cc2CC1C (centres undefined) | nt | nt | i | i | nt | nt
O=C(Nc1sc2c(c1C(=O)NCc1ccco1)CCCC2)c1cc(=O)c2ccccc2o1 | nt | nt | i | i | nt | nt
CCN(CC)c1ccc(C2Nc3ccccc3-c3cc(C)nn32)cc1 (centres undefined) | nt | nt | ? | i | nt | nt
CCOc1ccccc1C1NC(c2ccc3c(c2)OCO3)=CC(c2ccccc2O)N1 (centres undefined) | i | nt | nt | nt | nt | nt
COc1ccc(OCc2nc3ccccc3n2C(C)c2ccccc2)cc1 (centres undefined) | nt | nt | 13µM | i | nt | nt
SMILES | aSyn rescue | Mito fusion act | TDP43 rescue | Anesthetic bind | Akt phos inh | CCT chaperon mod
Cc1c(C(=O)OC2CCCC2C)[nH]c2c1C(=O)CCC2 (centres undefined) | i | i | 20µM | i | i | i
CNC(=S)N/N=C1\CC(c2ccccc2)Oc2ccccc21 (centres undefined) | i | i | 22µM | i | i | i
COc1ccccc1NC(=O)c1cc(S(=O)(=O)N2CCCCCC2)ccc1F | i | i | 11µM | i | i | i
Cc1noc(C)c1-c1nccc(NCc2cccnc2)n1 | nt | nt | nt | i | nt | nt
C#CCCCO/N=C1/C[C@@H](O)[C@@H](O)[C@@H]2[C@@H]3C(=O)N(c4cccc(Oc5ccccc5)c4)C(=O)[C@H]3CC[C@@H]12 | nt | nt | nt | i[15.3 µM] | nt | nt
CCOc1ccccc1CNS(=O)(=O)c1ccc(-c2coc(C)n2)cc1 | i | nt | ? | i | nt | nt
C=CCn1c(SCC(=O)N2CCc3ccccc3C2)nc2sc(CC)cc2c1=O | i | ? | i | i | i | i
CC1(C(=O)NCc2ccc(Cl)cc2)CCN1C(=O)Cc1cccc2ccccc12 (centres undefined) | ? | nt | 35.5µM | nt | i | i
Cc1ccc(C2=NC(C)(C)N=C2SCC(=O)Nc2ccc(Cl)cc2)cc1 | i | i | 35µM | ? | i | i
Cc1c(C(=O)N(Cc2ccccc2F)C2CCS(=O)(=O)C2)oc2ccc(F)cc12 (centres undefined) | nt | nt | i | i | nt | nt
O=C(Nc1nc2c(s1)CCCC2)c1cccc(S(=O)(=O)N2CCCc3ccccc32)c1 | i | ? | i | i | i | i
CCCc1c(C(=O)OCC)[nH]c2c1C(=O)CCC2 | i | i | ? | i | i | i
CCc1ccc(NC(=O)c2cc(C(C)=O)n3ccccc23)cc1 | nt | nt | 11µM | i | nt | nt
COc1cc2nc(C3CCC3)nc(N3CCN(c4ccccc4OC)CC3)c2cc1OC | i | 14.1µM | i | i | i | i
CCOC(=O)c1noc2ncnc(NCc3ccccc3OC)c12 | nt | nt | 28.2µM | i | nt | nt
COc1ccccc1C(=O)Nc1cccc2cccnc12 | i | i | 3.2µM | i | i | i
Cc1cccc(-c2nnc(-c3ccc(N)cc3)o2)c1 | i | i | 8.9µM | i | i | i
COC(=O)c1ccc2nc(-c3ccccc3)c(Cc3ccc(C)cc3)n2c1 | i | nt | 13µM | nt | i | i
COC(=O)N1C(=O)[C@](Cc2ccccc2)(c2ccccc2)N1C(=O)OC | i | i | 18µM | i | i | i
O=C(OCc1nnc(-c2ccc(Cl)cc2)o1)c1ccc(O)cc1 | i | i | i | i | i | i
O=C1c2ccccc2C(=O)N1c1cccc(O)c1 | i | nt | nt | nt | nt | nt
CN1C(=O)c2ccccc2N(C)C1c1ccccc1Cl (centres undefined) | i | i | 16µM | i | i | i
CCCCOC(=O)Nc1ccc(OC)cc1S(=O)(=O)N1CCOCC1 | i | i | i | i | -110% | i

High-throughput results as filed in PubChem.
